# In the library only some 4.6% were active in any assay of this set; here they are far more common.
# USP10 block – inhibitors of human USP10 deubiquitinase; inhibition, % at 20 µM; Q14694; purified USP10, Ub-rhodamine fluorescence, 60 min; hit rate 1.1% among 47,000
# USP7 inh – human USP7 deubiquitinase inhibition; Q93009; hit rate 0.3% among 47,000; inhibition, % at 20 µM; purified USP7, Ub-rhodamine cleavage fluorescence; AID 1645854
# UCHL1 inh – blocks human UCHL1 ubiquitin-rhodamine cleavage. P09936. purified UCHL1, Ub-rhodamine cleavage fluorescence. inhibition, % at 20 µM. hit rate 0.2% among 47,000
# USP8 block – human USP8 deubiquitinase inhibition | P40818 | purified USP8, Ub-rhodamine cleavage fluorescence, 30 min | inhibition, % at 20 µM | hit rate 4.2% among 47,000
# The depositor's hits bear a star. No stated cut-off is given here; in the data, active means inhibition above about 30%; inactive means the rest.
SMILES,USP10 block,USP7 inh,UCHL1 inh,USP8 block
Cn1c(=O)c2nc(-c3ccc(Cl)cc3)nnc2n(C)c1=O,40*,-8,32*,99*
Cn1cnc(C(=O)O)c1C(=O)O,-5,-1,-3,-87
COc1cccc(C(=O)Nc2cccn3nc(C)nc23)c1,1,3,1,12
CCOC(=O)c1cc(=O)c2ccc(OCC(=O)Nc3ccc4c(c3)OCCO4)cc2o1,7,2,5,65*
Cc1noc(NS(=O)(=O)c2ccc(NC(=O)CSc3ccc4ccccc4c3)cc2)c1C,28,13,9,68*
CC(C)(C)C(=O)Nc1ccc(C(=O)Nc2cccc(-c3nnc(-c4ccccc4)o3)c2)cc1,38*,7,1,4
COc1cccc(-c2cn3c(-c4ccccc4)c(-c4ccccc4)nc3n2-c2cccc(Cl)c2)c1,1,4,5,81*
CCCC(=O)Nc1ccc2c(c1)nc(CCN1CCCC1)n2C,-3,2,1,15
O=S(=O)(Nc1ccc(Oc2ncnc3cc(Cl)ccc23)nc1)c1ccc(S(=O)(=O)c2ccccc2)s1,45*,16,3,-15
CC1(O)CC(=O)c2c(cc3cc(O)cc(O)c3c2O)C1 (configuration not stated),79*,94*,93*,70*
N=C1/C(=C/c2cn(Cc3ccc(F)cc3)c3ccccc23)C(=O)N=C2SC(Cc3ccccc3)=NN12,34*,11,-5,74*
Cc1nn(-c2ccc(Cl)cc2)c2[nH]c(=O)c(CNc3ccc(C(C)(C)C)cc3)cc12,3,5,3,3
COc1ccc(N2CCN(c3ccc(Cl)cc3[N+](=O)[O-])CC2)cc1,5,2,3,33*
Cc1ccc(N2CC(c3nc4ccccc4n3CCOc3cccc(C)c3)CC2=O)cc1 (configuration not stated),69*,32*,5,95*
O=C1CC(C(=O)Nc2ccc3c(c2)OCO3)n2ncc(-c3ccccc3)c2N1 (configuration not stated),3,7,-3,38*
COc1ccc(CN2C[C@@H]3C[C@]3(c3ccccc3)C(=O)c3ncccc32)cc1,1,-17,5,84*
Cc1cc(NCC2CCCO2)n2nc(-c3cccc(Cl)c3)c(C)c2n1 (configuration not stated),5,4,10,6
O=C(NC1CCCC1)C1CC(=O)N(c2cccc(-c3noc(-c4cccs4)n3)c2)C1 (configuration not stated),45*,1,4,0
O=C(/C=C/c1ccc(Br)cc1)Nc1cnc2ccccc2c1,15,10,3,49*
O=C(Nc1ccc(Cl)cc1F)c1cc(-c2ccncc2)n[nH]1,6,3,0,-2
COc1ccc(NS(=O)(=O)c2cc(NC(=O)Cc3ccccc3F)ccc2N2CCOCC2)cc1,2,3,0,-30
COc1ccc(C(=O)N2CCC3(CC2)[C@@H]2CN(CC(C)C)C[C@@H]2C(=O)N3C)cc1,-1,0,-1,0
O=C(Cn1cnc2cc([N+](=O)[O-])ccc2c1=O)Nc1ccc2c(c1)OCCO2,-8,3,1,-201
CC1Oc2ccc(NC(=O)c3ccc(NS(=O)(=O)c4ccc5c(c4)OCCO5)cc3)cc2NC1=O (configuration not stated),4,9,3,-19
CC1CCCN(S(=O)(=O)c2cc3cc(F)ccc3oc2=O)C1 (configuration not stated),3,3,1,3
SMILES,USP10 block,USP7 inh,UCHL1 inh,USP8 block
CCOC(=O)c1cc2c(ccn2C)n1Cc1ccc(C#N)cc1,-6,-17,-6,71*
CCOC(=O)c1c2ccc(OCc3ccc([N+](=O)[O-])cc3)cc2n2ccccc12,2,5,8,74*
COc1cccc(NC(=O)c2ccccc2NC(=O)Cc2ccccc2OC)c1,5,-2,7,-14
COc1ccc(CNc2ncc(C(=O)N3CCN(c4ccc(F)cc4)CC3)c(C)n2)cc1,-2,-3,-3,-12
c1ccc(-c2cc3c(NCc4ccccn4)ncnc3s2)cc1,5,-4,7,21
Cc1noc(/C=C/Nc2ccc(OC(F)(F)F)cc2)c1[N+](=O)[O-],10,8,-2,41*
CN(C)C(=O)c1ccc(NC(=O)c2ccccc2C(=O)c2ccc(F)cc2)cc1,0,-1,-1,2
N#Cc1cccc(NC(=O)Cn2cccc2-c2nc(-c3ccccc3)no2)c1,18,11,2,31*
COc1cccc(-n2cnc3cc(C(=O)N4CCCCC4)ccc3c2=O)c1,1,3,2,19
CC(=O)c1nc2ccccc2c(=O)[nH]1,0,-1,2,2
O=C(Cn1c(=O)[nH]c2c(-c3ccc(F)cc3)c[nH]c2c1=O)NCc1ccc(F)cc1,12,13,1,32*
Cc1nc(Nc2cc(C)[nH]n2)cc(C2CCNCC2)n1,2,2,1,-1
O=C(C1CCCN(S(=O)(=O)N2CCCCCC2)C1)N1CCN(c2ccccc2)CC1 (configuration not stated),-2,-4,-2,-13
